PubChem BioAssay (NCI)
About 83,000 compounds went through this panel and 20% of them were active in at least one assay; those are over-represented in the sample as a whole.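 For each line, cells grew in 96-well plates with the test compound present at a single concentration for 48 hours.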 Unmarked numbers belong to inactive results. The source made the active and inactive calls. How the source made its calls: active means growth percent below 10; inactive means the rest.

Columns and labels:
Assay in all cases: NCI-60 one-dose screen, 48 h (100 = growth as untreated, 0 = no growth, -100 = all killed)
Conditions in all cases: 10 µM unless noted
NCI-H23 lung = test system: NCI-H23 lung
NCI-H226 lung = test system: NCI-H226 lung
NCI-H322M lung = test system: NCI-H322M lung
HOP-62 NSCLC = test system: HOP-62 NSCLC
NCI-H460 lung = test system: NCI-H460 lung
HOP-92 NSCLC = test system: HOP-92 NSCLC
NCI-H522 lung = test system: NCI-H522 lung
A549/ATCC NSCLC = test system: A549/ATCC NSCLC
786-0 renal = test system: 786-0 renal
COLO 205 colon = test system: COLO 205 colon

Compound | growth (NCI-H23 lung) | growth (NCI-H226 lung) | growth (NCI-H322M lung) | growth (HOP-62 NSCLC) [%] | growth (NCI-H460 lung) | growth (HOP-92 NSCLC) | growth (NCI-H522 lung) | growth (A549/ATCC NSCLC) | growth (786-0 renal) | growth (COLO 205 colon)
COc1cc(/C=C2\CN(S(=O)(=O)c3ccccc3)C/C(=C\c3cc(CN4CCCCC4)c(O)c(OC)c3)C2=O)cc(CN2CCCCC2)c1O | -74.7% (active) | 43.4% | -30.1% (active) | 104 | -62.6% (active) | -65.2% (active) | -46.8% (active) | 12.1% | -68.8% (active) | –
CC(=O)OC[C@]12CC[C@@H]([C@@H](C)c3nnc(-c4ccncc4)o3)[C@@H]1[C@H]1CC[C@@H]3[C@@]4(C)CC[C@H](OC(C)=O)C(C)(C)[C@@H]4CC[C@@]3(C)[C@]1(C)CC2 | 82% | 60.6% | 95.9% | 98.4 | 58.6% | 66.1% | 76.2% | 62.5% | 80.4% | –
O=C1/C(=C\c2cccc3nccnc23)SC(=S)N1CCc1ccc(O)cc1 | 93.7% | 95.4% | 96.4% | 99.5 | 105% | -0.0093% (active) | 81.9% | 100% | 94.8% | –
O=C(Cc1ccccc1)Nc1cccc(N=Cc2ccccc2O)c1 | 107% | 104% | 108% | 115 | 107% | 88.1% | 91.1% | 99.3% | 104% | –
CCN1C(=O)N(CC)C2C1NN=c1s/c(=C3\C(=O)N(CCC(C)C)c4ccccc43)c(=O)n12 (stereo unspecified) | 30.8% | 56.3% | 52.1% | 38.9 | 5.57% (active) | 40.4% | 1.9% (active) | 14.2% | 29.1% | 12.3%
O=C(NC1CC(F)C1)c1cc2cccnc2n1-c1ccc(Cl)c(Cl)c1 (stereo unspecified) | 100% | 103% | 97.3% | 98.9 | 101% | 83% | 88.5% | 96.5% | 95.2% | –
O=P(O)(O)OCC1OC(n2cnc3c(NCc4ccco4)ncnc32)C(O)C1O (stereo unspecified) | 18% | 20.4% | 28.3% | 16 | 12.6% | -7.22% (active) | -32.7% (active) | 7.15% (active) | 10.5% | –
O=C(CN1CCN(c2cc3c(cc2F)c(=O)c(C(=O)O)cn3C2CC2)CC1)N/N=C/c1ccco1 | 104% | 94.1% | 95% | 82.8 | 105% | 87.9% | 93.5% | 90.6% | 96.4% | –
Cc1c(Cl)cccc1C(=O)Nc1nc2c(s1)CN(C(=O)c1ccc(C(F)(F)F)cc1)CC2 | 33.7% | 50.9% | 45.2% | 41.8 | 0.935% (active) | 35.9% | 11.4% | 25.5% | 40.3% | 6.86% (active)
COc1cccc(CCNc2ncnc3c2ncn3Cc2nnc3c4ccccc4c(Cl)nn23)c1 | 70.1% | 66.6% | 52.8% | 57.5 | 61.5% | 42.7% | 5.17% (active) | 77.8% | 57.7% | –
C/C(Cc1ccc(Cl)cc1)=C(\c1ccc(OCCCN(C)C)cc1)c1ccc(OC(=O)Cc2ccccc2)cc1 | 101% | 110% | 105% | 92.2 | 110% | 101% | 70.5% | 105% | 104% | 112%
CCOC(=O)C1=C(C)/C(=C\c2[nH]c(C)c(C(=O)OCC)c2C)N=C1C | 80.2% | 94.3% | 93.5% | 83.2 | 102% | 103% | 75.4% | 86.7% | 98.9% | –
C=C(CNCCO)[C@@H]1CC[C@]2(CO)CC[C@]3(C)[C@H](CC[C@@H]4[C@@]5(C)CCC(N)C(C)(C)[C@@H]5CC[C@]43C)[C@@H]12 (stereo partly specified) | 83.7% | 88% | 80.2% | 71.4 | -26.8% (active) | 54.5% | 0.745% (active) | 36.2% | 11% | -74.7% (active)
CC(C)(C)n1cc(-c2ccnc(NCCNS(=O)(=O)c3ccc(O)cc3)c2)c(-c2cccc(O)c2)n1 | 98.6% | 102% | 105% | 101 | 104% | 102% | 94.8% | 97.3% | 103% | 91.9%
Cc1ccc(N2C(=O)CCC2=O)cc1 | 101% | 105% | 104% | 99.2 | 99.7% | 96.3% | 74.2% | 102% | 97.4% | 107%
O=C(N=Nc1c(O)[nH]c2ccccc12)Nc1ccc(F)cc1 | 96.8% | 91.7% | 93.8% | 83.2 | 108% | 94% | 78.5% | 87.5% | 97.3% | 103%
CN(Cc1ccccc1)c1nc(Cl)c(C2CC(c3ccccc3)=NN2c2ccccc2)s1 (stereo unspecified) | 88.3% | 89% | 97.6% | 84.5 | 101% | 86% | 77.8% | 85.7% | 93.9% | 105%
O=C1/C(=C2\SC(=S)N(C3CC3)C2=O)SC(=S)N1C1CC1 | 96.7% | 95.5% | 95.6% | 99.3 | 103% | 98.9% | 91.9% | 98.1% | 98.6% | 117%
CCOC(=O)c1c(C)nc2ccccc2c1/C=C/c1ccccc1 | 51% | 74.3% | 95.5% | 93.8 | 86.9% | 79.7% | 54.7% | 57.1% | 88.6% | 84.1%
COc1ccc2nc(Cl)c(/C=C3\CC(c4ccccc4)=NN(c4ccccc4)C3=O)cc2c1 | 78.8% | 55.6% | 74.6% | 48.4 | 67.8% | -20.3% (active) | 65.6% | 65.2% | -4.27% (active) | 99.3%
COc1ccc2[nH]cc(-c3nc(-c4c[nH]c5c(Cl)nccc45)cs3)c2c1 | 54.1% | 40.3% | 72.2% | 61.2 | -3.62% (active) | 56.2% | 25.8% | 28.6% | 9.87% (active) | 42.2%
COc1cc(-c2nc3sccn3c2-c2ccnc(NCCNS(=O)(=O)c3ccc(Cl)cc3)n2)ccc1F | 18.7% | 8.63% (active) | 70.4% | 34.7 | 42.2% | 78.8% | 1.16% (active) | 30% | 61.8% | 33.8%
CCN1C2CCC1/C(=C\c1ccc(F)cc1)C(=O)/C2=C/c1ccc(F)cc1 | 29.2% | 51.6% | 42.9% | 46 | 46.4% | 38.1% | 36.7% | 52.6% | 42.5% | 20.7%
COc1ccc(C[n+]2c3ccccc3n3c4ccc(N)cc4ccc32)c(OC)c1OC | 48.9% | 61.4% | 102% | 52.9 | 73.6% | -0.227% (active) | 11% | 63% | 75.9% | 15.5%
CC(=O)ON1CCCC(P(=O)(OCCSC(=O)C(C)(C)C)OCCSC(=O)C(C)(C)C)C1=O (stereo unspecified) | 45.9% | 33.6% | 46.1% | 32 | 16.1% | 29.4% | 28.9% | 33.5% | 19.1% | 27.5%
CN(C)c1ccc(-c2ccc3c(c2)c(-c2ccccc2)nc(=O)n3C)cn1 | 71% | 77.2% | 60.9% | 36.8 | 19.7% | -45.4% (active) | 7.96% (active) | 45.8% | 26.2% | 28.1%
